# Source: PubChem BioAssay AID651582 (Sanford-Burnham Center for Chemical Genomics, 2012)
# The whole screen tested about 230,000 compounds, of which about 1,500 (0.65%) were called active.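 The calls were made as follows: active = pattern-corrected inhibition of lipid staining of at least 50% with the nuclear-stain viability signal not falling by more than 50%; inactive = the rest, inconclusive results apart.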 Many of the other results were omitted from the sample, so actives are more common in it than they were.
# Assay: inhibitors of triacylglycerol accumulation, primary screen, cell-based, uHTS, fluorescence, H9c2 (AID 651582);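 as to inhibition: 0% = DMSO wells and 100% = triacsin C control wells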
# Conditions: H9c2 cells, Nile Red lipid (TAG) fluorescence, at 12.5 µM, cells loaded with 200 µM oleic acid; DAPI nuclei signal change (viability), lower = more cytotoxic: measured here: DAPI nuclei count viability; inhibition: stronger effect = higher value
Structure (SMILES),"DAPI nuclei signal change (viability), lower = more cytotoxic [%]",inhibition
NC(=O)CSc1nnc(-c2cccc(S(=O)(=O)N3CCOCC3)c2)o1,2.86,9.91% (inactive)
NNC(=O)c1nnn(-c2nonc2N)c1CN1CCCC1,-4.78,-6.85% (inactive)
CCN1C[C@@H]2[C@@H]3C(=O)N(Cc4ccccc4)C(=O)[C@@H]3[C@](C)(C1=O)N2C(=O)c1ccc(C(C)(C)C)cc1,-6.19,19.2% (inactive)
CCN(C(=O)COC(=O)c1cc(S(=O)(=O)N2CCc3ccccc32)ccc1OC)C1CCS(=O)(=O)C1 (stereo unspecified),-4.55,3.02% (inactive)
COC(=O)c1ccc(C)c(NC(=O)Cn2c(C)csc2=O)c1,5.24,-8.36% (inactive)
Nc1ccccc1SC(C[N+](=O)[O-])c1ccccc1 (stereo unspecified),-46.5,63.9% (active)
O=C(CN1C(=O)NC2(CCOc3ccccc32)C1=O)Nc1cccc([N+](=O)[O-])c1 (stereo unspecified),-0.437,29.8% (inactive)
O=C(Nc1nc(-c2ccncc2)cs1)C1COc2ccccc2O1 (stereo unspecified),-38.7,50.4% (active)
O=C(NCCN1CCOCC1)c1cc(-c2cccs2)nc2ccccc12,34.9,13.5% (inactive)
O=[N+]([O-])c1cccc(C=NN=Cc2ccccc2O)c1,-6.09,3.14% (inactive)
O=C(CN1C(=O)NC2(CCCCCC2)C1=O)NCc1ccc(F)cc1,0.843,-2.12% (inactive)
O=C(Nc1nc2c(F)cc(F)cc2s1)C1COc2ccccc2O1 (stereo unspecified),-6.26,-0.591% (inactive)
CCOc1ccc(-n2c(O)c(/C=N/Nc3nnc(C)c(=O)[nH]3)c3ccccc3c2=O)cc1,5.58,-10.7% (inactive)
O=C(NCCN1CCOCC1)c1ccc2c(c1)ncn2C1CCCC1,1.89,-0.366% (inactive)
CN(C)CCNC(=O)c1cccc(-c2cnc3c(NC=O)cc(-c4cccc(C(F)(F)F)c4)cn23)c1,-5.39,55.2% (active)
CC(=O)c1cccc(-c2cnc3c(NC=O)cc(-c4cccc(C(=O)N(C)C)c4)cn23)c1,-7.72,11.7% (inactive)
O=C(Cc1cccc2ccccc12)Nc1ccc2oc(-c3ccccc3)nc2c1,-5.68,55.2% (active)
O=C(Nc1cc(Cl)ccc1N1CCOCC1)c1ccc(N2CCCC2=O)cc1,-2.51,10.9% (inactive)
COC(=O)c1ccc(CN2CCCC(C(=O)Nc3cccc(-n4cnnn4)c3)C2)cc1 (stereo unspecified),3.39,-0.9% (inactive)

Structure (SMILES),"DAPI nuclei signal change (viability), lower = more cytotoxic [%]",inhibition
CC1CCN(C(=S)c2cccc([N+](=O)[O-])c2)CC1,4.33,-2.26% (inactive)
Cc1nc2ccc(C(=O)O)cc2[nH]1,7.29,-10.7% (inactive)
CCCCCCCCNS(=O)(=O)CCNC1CCCCC1,-4.65,5.91% (inactive)
CCCC(=O)N1CCC1(C)C(=O)NS(=O)(=O)c1ccc(Cl)cc1 (stereo unspecified),2.06,6.55% (inactive)
CCN(CC)c1ncnc2c1ncn2[C@H]1CN(Cc2cccs2)C[C@@H](CO)O1,-0.273,-11.2% (inactive)
CC(C)CC1C(=O)N(Cc2cn(CC3CCCCC3)nn2)CCS(=O)(=O)N1Cc1ccc(-c2ccc(Cl)cc2)cc1 (stereo unspecified),-4.47,46.5% (inactive)
Cc1cc(NC(=O)CSc2nc(C(C)C)nc3sc4c(c23)CCC(C)C4)no1 (stereo unspecified),1.86,65.3% (active)
CC(=O)Oc1ccc(Cn2c(C)c(C(=O)NCc3ccc(C#N)cc3)sc2=O)cc1,-0.306,-4.77% (inactive)
CCCOC(=O)c1[nH]c2c(c1C)C(=O)CC(c1cccs1)C2 (stereo unspecified),-13.9,64.7% (active)
Cc1nc2ccccn2c(=O)c1NC(=O)c1ccc(Br)o1,4.97,4.01% (inactive)
CC(=O)c1cccc(-c2cnc3c(NC=O)cc(-c4ccc(N(C)C)cc4)cn23)c1,-34.1,25.5% (inactive)
CC(=O)Nc1ccc(C(=O)Nc2cc(S(=O)(=O)N3CCOCC3)ccc2N2CCOCC2)cc1,4.58,-8.64% (inactive)
COc1cc(NC(=O)c2[nH]cnc2C(N)=O)cc(C(=O)Nc2cccc(C(F)(F)F)c2)c1,-14.2,53.7% (active)
CCOc1ccc(CN2CCN(Cc3ccc4cc(F)ccc4n3)CC2CCO)cc1 (stereo unspecified),1.54,7.07% (inactive)
Cc1cc(C)n(-c2cc(Oc3ccccc3)ncn2)n1,6.79,-18.3% (inactive)
COc1ccc(CNC(=O)CNC(=O)c2sc3ccccc3c2Cl)cc1OC,-2.17,10.6% (inactive)
CN(CC(=O)Nc1ccc(F)cc1)C(=O)c1ccc(-c2ccc(Cl)cc2)o1,0.479,-10.2% (inactive)
O=C(CCc1ccc(S(=O)(=O)N2CCOCC2)cc1)OCC(=O)c1ccc(Br)cc1,5.4,-35.9% (inactive)
CC(=O)CC(CC(=O)NC1CCCCC1)c1ccccc1 (stereo unspecified),1.1,2.67% (inactive)
